# Data published in the supplement of paper PMC10646978.
# ± gives the standard deviation.
# Columns and labels:
# Details in all cases: modulator concentration 10 µM
# [1] = tested on: RAW-Dual (murine macrophage reporter line); assay: NF-kB reporter (SEAP) activity fold change vs agonist alone; higher = enhanced NF-kB activity
# Outline: (§1)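 Overnight stimulation with a PRR agonist followed pre-incubation for 1 hour at 37 °C with compound at 10 μM final. This was done in RAW-Dual murine macrophage reporter cells seeded at 50 000 per well in 384-well plates. NF-κB (SEAP, QUANTI-Blue absorbance at 620 nm) and IRF (Lucia luciferase, QUANTI-Luc luminescence) were read from the supernatant. Each reporter's fold change relative to the mean agonist-only control on the same plate was averaged over replicate plates.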
# [2] = tested on: RAW-Dual (murine macrophage reporter line); assay: IRF reporter (Lucia luciferase) activity fold change vs agonist alone; higher = enhanced IRF activity
# Outline: as §1
# [3] = tested on: RAW-Dual (murine macrophage reporter line); assay: viability score (confluency relative to resting cells, overnight) (fraction); higher = more viable, active = viable (0.7 or more)
# Outline: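 Overnight exposure to 10 μM final compound was carried out on RAW-Dual macrophages in 384-well plates. IncuCyte software generated two confluency masks over all wells imaged with IncuCyte. The viability score gives confluency in relation to resting cells. A compound met the cutoff if each mask exceeded 70% of resting cells.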
# [4] = agonist: CpG ODN 1826 0.5 ug/mL
SMILES,"NF-kB reporter [1, 4]",NF-kB reporter ([1]; agonist: LPS 0.1 ug/mL),NF-kB reporter ([1]; agonist: MPLA […]),IRF reporter ([2]; agonist: 3'3'-cGAMP 10 ug/mL),IRF reporter ([2]; agonist: LPS 0.1 ug/mL),IRF reporter ([2]; agonist: MPLA […]),viability score [3]
COc1cc(C=C2SC(=S)NC2=O)ccc1OCCC(C)C,0.847 ± 0.074,0.969 ± 0.049,1.09 ± 0.11,1.03 ± 0.047,1.43 ± 0.12,1.61 ± 0.2,1 (active)
COc1ccc(NC(=O)c2ccc(C(=N)N(C)C)cc2)c(C(=O)Nc2ccc(Cl)cn2)c1,0.892 ± 0.33,1.18 ± 0.061,1.1 ± 0.11,0.837 ± 0.043,1.05 ± 0.13,1.22 ± 0.26,0.994 (active)
Cc1cc(C#N)cc(C)c1Oc1nc(Nc2ccc(C#N)cc2)nc(N)c1Br,1.15 ± 0.049,1.3 ± 0.1,1.5 ± 0.14,1.39 ± 0.21,1.05 ± 0.24,1.28 ± 0.42,0.97 (active)
Br.O=S(=O)(c1ccc(-c2csc(Nc3ccc(Br)cc3)n2)cc1)N1CCCC1,0.814 ± 0.063,1.08 ± 0.099,0.858 ± 0.065,1.03 ± 0.034,1.37 ± 0.1,1.2 ± 0.16,1.01 (active)
NCCCS(=O)(=O)O,0.883 ± 0.069,1 ± 0.072,0.98 ± 0.024,1.06 ± 0.058,0.978 ± 0.039,0.891 ± 0.12,0.998 (active)
CC(O)(P(=O)(O)O)P(=O)(O)O,0.76 ± 0.033,0.997 ± 0.1,1.08 ± 0.079,0.956 ± 0.069,1.14 ± 0.27,1.26 ± 0.4,0.98 (active)
O=C(CCN1C(=O)c2cccc([N+](=O)[O-])c2C1=O)Nc1ccc(F)cc1,1.01 ± 0.13,1.02 ± 0.069,1.02 ± 0.035,0.875 ± 0.082,0.958 ± 0.099,1.07 ± 0.23,1 (active)
O=S(=O)(Nc1nc2ccccc2nc1Nc1ccc2c(c1)OCCO2)c1cccs1,0.985 ± 0.078,1.02 ± 0.065,1.13 ± 0.1,0.85 ± 0.028,1.29 ± 0.2,1.05 ± 0.098,0.99 (active)
Cn1c(=O)[nH]c2nnc(-c3cccnc3)nc2c1=O,1.09 ± 0.2,0.961 ± 0.084,0.975 ± 0.081,0.927 ± 0.03,1.22 ± 0.12,1.31 ± 0.13,0.881 (active)
CCCCCCCCCCCC(CC1OC(=O)C1CCCCCC)OC(=O)C(CC(C)C)NC=O (centres undefined),1.55 ± 0.37,1.04 ± 0.092,0.364 ± 0.07,0.475 ± 0.023,1.61 ± 0.19,0.197 ± 0.065,0.943 (active)
CCOC(=O)C1=C(C)NC(C)=C(C(=O)OC)C1c1ccc(C)cc1 (centres undefined),0.782 ± 0.069,0.743 ± 0.062,1.2 ± 0.046,0.815 ± 0.13,0.914 ± 0.039,1.34 ± 0.087,0.935 (active)
COc1cc(Cl)cc(C=NNC(=O)c2cc(C)n[nH]2)c1O,1.16 ± 0.09,0.793 ± 0.038,0.943 ± 0.082,0.785 ± 0.066,1.46 ± 0.088,1.62 ± 0.14,0.968 (active)
CC1=NN(C(=O)OC(C)(C)C)C(O)(c2ccncc2)C1 (centres undefined),1.03 ± 0.084,1.01 ± 0.1,0.886 ± 0.084,0.979 ± 0.081,1.14 ± 0.14,1.22 ± 0.2,1.03 (active)
CC1(C)CC(=O)c2c(nc3ccc(Br)cc3c2N)C1.Cl,0.513 ± 0.035,1.08 ± 0.067,0.883 ± 0.053,0.771 ± 0.036,1.07 ± 0.12,1.11 ± 0.11,0.995 (active)
O=C(COc1ccc(Cl)cc1)Nc1ccc(OC(F)(F)F)cc1,1.03 ± 0.069,1 ± 0.078,0.943 ± 0.043,0.989 ± 0.072,0.973 ± 0.1,0.88 ± 0.18,0.993 (active)
O=C(NCCN1CCOCC1)c1ccccc1Br,0.967 ± 0.081,1.13 ± 0.089,0.952 ± 0.035,1.02 ± 0.15,1.13 ± 0.12,0.897 ± 0.18,0.997 (active)
CC(C)(C)c1cc(C(=O)Oc2cccc3cccnc23)cc(C(C)(C)C)c1,0.895 ± 0.05,0.976 ± 0.06,0.923 ± 0.064,0.938 ± 0.034,1.25 ± 0.097,1.23 ± 0.12,1 (active)
Cl.Nc1ccn([C@@H]2O[C@H](CO)[C@@H](O)[C@@H]2O)c(=O)n1,1.61 ± 0.12,1.13 ± 0.068,1.06 ± 0.047,0.87 ± 0.13,1.03 ± 0.1,0.8 ± 0.079,0.579 (inactive)
COc1ccc(OC)c(Nc2nc(-c3c(C)nc4ccccn34)cs2)c1,1.35 ± 0.22,1.45 ± 0.12,1.58 ± 0.13,0.241 ± 0.0091,1.25 ± 0.22,1.53 ± 0.24,0.967 (active)
CC(/C=C1\SC(=S)N(CC(=O)O)C1=O)=C\c1ccccc1,0.7 ± 0.036,0.822 ± 0.093,1.05 ± 0.094,0.977 ± 0.048,1.4 ± 0.29,1.66 ± 0.52,0.962 (active)
Cc1ccc([N+](=O)[O-])cc1S(=O)(=O)N(C)C,1.05 ± 0.17,0.949 ± 0.077,1 ± 0.1,1.06 ± 0.037,1.09 ± 0.26,1.2 ± 0.12,1 (active)
COc1ccc(-c2[nH]c(-c3ccccc3)nc2SCC(=O)NC2CCCC2)cc1,0.875 ± 0.061,1.07 ± 0.069,1.64 ± 0.11,0.892 ± 0.03,1.09 ± 0.095,1.11 ± 0.1,1 (active)
NC(=NOC(=O)c1ccc2nsnc2c1)c1ncon1,1.04 ± 0.17,0.965 ± 0.084,0.905 ± 0.088,0.922 ± 0.035,1.05 ± 0.11,1.18 ± 0.12,0.996 (active)
CC1=NN(c2ccc(C(=O)O)cc2)C(=O)C1=Cc1ccc(-c2cc(C)c(C)cc2[N+](=O)[O-])o1,0.951 ± 0.057,0.969 ± 0.076,0.947 ± 0.073,1 ± 0.066,0.976 ± 0.07,0.92 ± 0.23,0.997 (active)
O=C(NCCN1CCOCC1)c1ccc(F)cc1,1.11 ± 0.1,0.995 ± 0.094,1.01 ± 0.039,1.05 ± 0.17,1.03 ± 0.053,1 ± 0.12,0.986 (active)
COc1ccc(CNC2CCCc3ccccc32)cc1OC (centres undefined),0.648 ± 0.24,1.1 ± 0.09,0.981 ± 0.11,0.713 ± 0.026,1.12 ± 0.14,1.5 ± 0.29,0.508 (inactive)
CCNC1(C(N)=O)CCN(c2ncnc3c2nc(-c2ccccc2Cl)n3-c2ccc(Cl)cc2)CC1.Cl,1.24 ± 0.11,0.479 ± 0.038,0.674 ± 0.036,0.19 ± 0.0086,0.464 ± 0.13,0.484 ± 0.12,0.688 (inactive)
